# Experimental data reported in the supplement of paper PMC4237247.
# Counter-ions that a name gives are not always drawn.
# Test system: HeLa
# Assay: percent cells in G1 phase; higher = more G1 arrest
# Conditions: 10 µM; 20 h
# Procedure: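 HTS of 79,827 drug-like compounds at 10 uM. HeLa cells in 384-well plates were treated for 20 h, fixed, stained with Vybrant DyeCycle Green and scanned on an Acumen eX3 cytometer to give per-well cell cycle profiles (% cells in each phase). The plate Z' was 0.51. Only hits are listed: G1 hits >4 SD and S hits >5 SD from the mean.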
row,SMILES,percent cells in G1 phase
1,c1ccc2c(c1)Nc1nc3ccccc3nc1O2 (hit class: G1-phase inhibitor),70.5%
2,C[C@@H]1C[C@H]2[C@@H]3C[C@H](F)C4=CC(=O)C=C[C@]4(C)[C@@]3(Cl)[C@@H](O)C[C@]2(C)[C@H]1C(=O)COC(=O)C(C)(C)C [Clocortolone pivalate] (hit class: S-phase inhibitor),43.2%
3,CC(=O)C1=C(O)C(=O)N(CC(=O)O)C1c1ccccc1F (configuration not stated) (hit class: S-phase inhibitor),61.1%
4,Cc1ccc(-c2cc(-c3ccccc3Cl)[nH]n2)c(O)c1 (hit class: G1-phase inhibitor),69.2%
5,O=C1c2c(O)ccc(O)c2C(=O)c2c(NCCNCCO)ccc(NCCNCCO)c21 [Mitoxantrone dihydrochloride] (hit class: G1-phase inhibitor),70%
6,C[C@@H]1CCC[C@H](C)N1NC(=O)c1ccc(Cl)c(S(N)(=O)=O)c1 [Clopamide] (hit class: G1-phase inhibitor),70.5%
7,Cc1cc(N2CCCCC2)c(F)cc1[N+](=O)[O-] (hit class: S-phase inhibitor),44.7%
8,COc1ccc(C(=O)c2coc3ccc(OC)cc3c2=O)cc1 (hit class: G1-phase inhibitor),70.5%
9,CC[C@@H](C(=O)[C@@H](C)[C@@H](O)[C@H](C)CCc1ccc(C)c(O)c1C(=O)O)[C@H]1O[C@](CC)([C@H]2CC[C@](O)(CC)[C@H](C)O2)C[C@@H]1C [Lasalocid sodium salt] (hit class: G1-phase inhibitor),73.9%
10,COc1c(C)c2c(c(O)c1C/C=C(\C)CCC(=O)O)C(=O)OC2 [Mycophenolic acid] (hit class: S-phase inhibitor),39%
11,COc1ccc(CSc2nncn2N)cc1 (hit class: S-phase inhibitor),61.4%
12,O=C(COc1ccc(Cl)cc1)NC(Cc1c[nH]c2ccccc12)C(=O)O (configuration not stated) (hit class: G1-phase inhibitor),69%
13,Nc1ccn([C@H]2CC[C@@H](CO)O2)c(=O)n1 [Zalcitabine] (hit class: S-phase inhibitor),45.1%
14,Cc1cc([N+](=O)[O-])ccc1NCc1ccc(F)c(F)c1 (hit class: G1-phase inhibitor),69.8%
15,CCN(CC)Cc1c(O)ccc2c(=O)c(-c3ccccc3)coc12 (hit class: S-phase inhibitor),55.9%
16,COc1[nH]c2ccccc2c1C=NO (hit class: S-phase inhibitor),59.4%
17,Cn1c(SCc2ccccc2)nc2ccccc2c1=O (hit class: S-phase inhibitor),60%
